# High-throughput results from PubChem BioAssay.
# Six1-Eya2 inh – blocks human Six1 binding to Eya2. activity change, % (test concentration not listed). 360,000 compounds, 0.56% hits. Q15475+O00167. AID 651725. AlphaScreen GST-Six1/His-Eya2 binding, biochemical; hits give low values; in the data active = activity change below about -65%; inconclusive = mostly about -30% to -63%
#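 AlphaScreen with GST-Six1 and His-Eya2 (5X mix: 250 nM and 500 nM), glutathione donor and nickel acceptor beads; buffer 50 mM Tris pH 8.0, 300 mM NaCl, 1 mM TCEP; 1 h at 37 C in the dark.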
# JMJD2A Tudor inh – inhibitors of human JMJD2A Tudor domain; AlphaScreen JMJD2A-Tudor / H3K4me3 peptide binding; Potency, µM (doses to about 114 µM), hits mostly inhibitors; 390,000 compounds, 4.4% hits; AID 504339; also: nearly all actives have a fitted effect of over 50% in size
# HP1b binding inh – HP1-beta chromodomain-methylated histone interaction inhibition | AID 540317 | Potency, µM (series often up to 114 µM), actives largely listed as inhibitors | 390,000 compounds, 0.56% hits | AlphaScreen HP1-beta / biotin-H3K9me3 peptide binding; also: nearly all actives have a fitted effect of over 70% in size
# Target sequence (P83916 whole entry, looked up): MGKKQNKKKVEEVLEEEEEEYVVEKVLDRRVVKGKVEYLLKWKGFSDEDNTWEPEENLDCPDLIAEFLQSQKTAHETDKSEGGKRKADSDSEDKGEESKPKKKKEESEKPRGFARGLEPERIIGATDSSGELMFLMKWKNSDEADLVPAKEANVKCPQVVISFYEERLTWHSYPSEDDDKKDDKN
#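 HP1-beta protein (50 nM final) preincubated 30 min at room temperature with biotinylated H3(1-18)K9me3 peptide (50 nM) in PBS pH 7.4, 0.01% Tween-20, then compound added for 30 min. AlphaScreen streptavidin donor/nickel chelate acceptor beads (10 ug/mL final), 30 min dark, luminescence read.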
# BAZ2B block – inhibitors of human BAZ2B bromodomain; Q9UIF8; AlphaScreen BAZ2B-H3K14Ac peptide displacement; 360,000 compounds, 4.4% hits; AID 504333; Potency, µM (top dose mostly 114 µM), most hits filed as inhibitors; also: nearly all actives have a fitted effect of over 60% in size
#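 Compounds, titrated to a top concentration of 110 uM, were incubated 30 min at room temperature with preformed BAZ2B/acetyl-K14 H3 peptide complex (50 nM each). Proximity signal was measured by AlphaScreen after 20 min with beads.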
# G9a block – G9a (human) methyltransferase inhibition; Potency, µM (doses to about 102 µM), hits mostly inhibitors; Q96KQ7; G9a H3K9 monomethylation, AlphaScreen, 2 h; 350,000 compounds, 8.8% hits; AID 504332; also: nearly all actives have a fitted effect of over 75% in size
# Target sequence (Q96KQ7 913-1193 limits assumed): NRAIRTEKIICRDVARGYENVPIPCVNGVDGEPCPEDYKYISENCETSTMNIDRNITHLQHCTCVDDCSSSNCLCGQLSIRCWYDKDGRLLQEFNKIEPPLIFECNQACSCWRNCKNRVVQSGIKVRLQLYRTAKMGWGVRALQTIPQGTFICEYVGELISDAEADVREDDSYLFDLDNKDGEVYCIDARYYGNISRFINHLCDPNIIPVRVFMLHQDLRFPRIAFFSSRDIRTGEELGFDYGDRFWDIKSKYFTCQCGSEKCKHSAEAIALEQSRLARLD
#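 Compounds were preincubated with 20 nM G9a for 15 min, after which biotinylated H3K9 peptide (500 nM) and SAM (20 uM) started a 2 h room-temperature reaction. Monomethylated product was quantified by antibody-based AlphaScreen chemiluminescence.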
# CtBP-E1A inh – inhibitors of CtBP/E1A interaction; AlphaScreen GST-E1A/His-CtBP binding, 1536-well; hits give low values; activity change, % (no concentration beside the values); 340,000 compounds, 0.49% hits; AID 651724; in the data active = activity change below about -65%; inconclusive = mostly about -30% to -63%
#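 GST-E1A and His-tagged CtBP (125 nM each as 5X stock) were preincubated with pin-transferred compound for 2 h at 37 °C in the dark, then glutathione donor and nickel acceptor beads were added for 1 h before AlphaScreen reading.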
# Numbers stand for hits; n = inactive; u = inconclusive; x = no result given; [ ] = dose if it differs, or a comment. Hits are enriched below; roughly 10% of the tested compounds scored in any of these assays. Unless noted, calls follow the shape of the dose curve; as a rule, active = well fitted inhibition curve with a large enough effect; inconclusive = small, poorly fitted or top-dose-only effect; inactive = no such curve, though single readings can be large or run the other way.
SMILES,Six1-Eya2 inh,JMJD2A Tudor inh,HP1b binding inh,BAZ2B block,G9a block,CtBP-E1A inh
CCN(c1ccccc1)S(=O)(=O)c1ccc(Oc2ccc(C(C)=O)cc2OC)nc1,n,n,n,n,n[12.7 µM],n
COC(=O)CSc1nnc(CNc2nc(-c3ccccc3)cs2)n1C,u,n,n,n,n,n
CCOC(=O)/C(=C/C=C1\Sc2cc(C)c(C)cc2N1CC)C(C)=O,n,n,n,39.8µM,n,n
Cc1c(CCC(=O)O)c(=O)oc2cc3occ(-c4ccc(Br)cc4)c3cc12,u,n,u,n,u,u
O=C(CCC(=O)OCC(F)(F)C(F)F)Nc1ccccc1F,n,n,n,n,n,n
COC(=O)CCCn1nc(NC(=O)c2ccco2)cc1C,n,n,n,n,n,x
Cc1cc(O)c(C(C)C)cc1N=Cc1ccccc1O,n,u,n,u,5.6µM,x
COc1cc(CNC(=O)c2cnc3c(-c4cccc(C)c4)c(C)nn3c2C)cc(OC)c1OC,x,n,n,n,n,x
CC(=O)N1CCc2cc(C(=O)CN3CCN(C(=O)c4ccco4)CC3)ccc21,n,n,n,n,13µM,n
CCCC(c1nnnn1CC(=O)OCC)N(Cc1cc2ccc(C)cc2[nH]c1=O)C1CCCC1 (stereo unspecified),n,n,n,n,n,n
COc1ccc2nc(C)cc(N/N=C/c3ccccc3)c2c1,n,u,n,n,n[12.7 µM],n
Clc1cccc(CN2CCCCCC2)c1,n,40µM,n,u,11µM,x
CCCN(CCO)Cc1cccc(Cl)c1,n,3.55µM,u,u,u,n
COc1ccccc1C(=O)NCc1nc2cccnc2n1Cc1ccc(F)cc1,x,n,n,n,n,x
Fc1ccc(Br)cc1C1C=C(c2cccnc2)Nc2ncnn21 (stereo unspecified),n,u,n,n,44.7µM,n
COc1ccc(NC(=O)c2c(C)oc3ccc(O)c(CN4CCN(Cc5ccccc5)CC4)c23)cc1,x,n,n,n,u,x
CCCn1c(NCc2ccc(N(C)C)cc2)nc2ccccc21,n,u,n,u,50µM,n
CCOC(=O)C1=C(C)OC(N)=C(C#N)C1c1ccsc1 (stereo unspecified),n,n,n,n,10µM,n
CCCc1cc(C(=O)Nc2sc(C)c(C)c2C(=O)OCC)no1,n,n,n,n,10µM,n
Cc1ccn2c(Nc3ccc4c(c3)OCO4)c(-c3ccc(Cl)cc3)nc2c1,x,n,n,x,2.8µM,x
O=C1NC(=S)S/C1=C\C=C\c1ccc([N+](=O)[O-])o1,u,15.8µM,u,11.2µM,x,u
CCOc1ccc(N=C2NN=C(c3cc(C)n(CC4CCCO4)c3C)CS2)cc1 (stereo unspecified),n,u,u,70.8µM,15.8µM,n
CCN(CCN1CCCC1)C(=O)C1CCC(=O)N(CCCN2CCOCC2)C1 (stereo unspecified),n,n,n,n,x,n
CN(C)C(=O)N1CCC(C(=O)NCC2CCCO2)CC1 (stereo unspecified),n,n,n,n,n,n
CS(=O)(=O)c1ccccc1C(=O)NC1CCCc2ccccc21 (stereo unspecified),n,n,n,n,n[0.0925 µM],n
SMILES,Six1-Eya2 inh,JMJD2A Tudor inh,HP1b binding inh,BAZ2B block,G9a block,CtBP-E1A inh
COc1ccc(C(=O)Nc2ccc(N3CCN(Cc4ccccc4)CC3)cc2)cc1,n,n,n,n,n,n
O=C(O)c1cc(N/N=C/c2c(O)ccc3ccccc23)ccc1Cl,u,u,u,40µM,20µM,u
Cc1cc(Nc2cccc(Cl)c2)nc2ccc(NC(=O)c3ccc(F)cc3Cl)cc12,x,n,n,n,n,x
COc1ccc(/C=C2\Sc3ccc(C(=O)N4CCCC4)cc3N(C)C2=O)cc1OC,n,n,n,n,45µM,n
Cc1ccc(-n2c(SCC(=O)Nc3ccc4c(c3)OCO4)nnc2-c2cccs2)cc1,n,56.2µM,n,n,u,n
CCCN(CCC)CC(O)Cn1cc(/C=C/C(=O)c2ccccc2)c2ccccc21 (stereo unspecified),n,u,n,x,u,n
CCOc1ccc(NC(=O)N(Cc2cn(CC)c3ccccc23)C2CCCCCC2)cc1,x,u,n,x,u,x
Cc1ccc(C2CC2C(=O)NNC(=S)Nc2ccc(Cl)cc2)cc1 (stereo unspecified),n,n,n,n,25µM,n
S=C(N/N=C/c1ccc2ncccc2c1)Nc1ccccc1,n,n,n,n,u,x
